Calls of active or inactive are those of the source. The calls were made as follows: active = hit-call score of the fitted dose curve at least 0.9, where 1 is the maximum; inactive = score below 0.9.
Read-out: Potassium channel subfamily K member 1 (KCNK1), KCNK1 (gene 3775)
Assay: LTEA_HepaRG_KCNK1: Life Technologies and Expression Analysis (LTEA) Assay for Potassium channel subfamily K member 1 (KCNK1) using HepaRG (AID 2283511)
Details: mRNA level, 48 h; actives raise or lower the signal
Experimental: LTEA_HepaRG is a cell based, multiplexed-readout assay that uses HepaRG, a human liver cell line, with measurements taken at 48 hours after chemical dosing on a 96-well plate.LTEA_HepaRG_KCNK1 is one of 102 assay component(s) measured in the LTEA HepaRG cell culture assay. It is a marker of Hyperplasia.Data from the assay component LTEA_HepaRG_KCNK1 was analyzed into 1 endpoint. This assay endpoint, LTEA_HepaRG_KCNK1, was analyzed with bidirectional fitting relative to DMSO as the negative control and baseline of activity. Using a type of inducible reporter, measures of mRNA induction for gain or loss-of-signal activity can be used to understand regulation of transcription factor activity. To generalize the intended target to other relatable targets, this assay endpoint is annotated to the ion channel intended target family, where the subfamily is potassium channel.
A total of 1060 chemcials from the ToxCast library were tested in eight-point concentration-response experiments. Cell culture and cytotoxicity assays were conducted at Thermo Fisher Scientific's Custom Services facility (Madison, WI). A single lot of human HepaRG cells (Thermo Fisher Scientific, Frederick, MD) was used for the cell culture experiments. 96-well format collagen type I coated plates of human HepaRG cells were prepared using established methods. Briefly, cryopreserved HepaRG cells were thawed, plated at a density of approximately 100,000 cells/well in HepaRG Thaw, Plate, and General Purpose media (HPRG770, Thermo Fisher Scientific), and incubated for 48 hours. 0.5% DMSO was selected as vehicle control to balance the requisite need of DMSO in HepaRG cultures to maintain differentiation (for example, baseline metabolism, proportions of hepatocytes vs. cholangiocytes), while enabling further hepatic receptor pathway activation (for example, PXR and CAR) in response to chemical exposure. 48 hours after plating, the culture medium was replaced with HepaRG Serum-Free Incudtion Media. Cells were exposed to each test chemical in duplicate and maintained in CO2 incubators for another 48 hours. Chemical plates were thawed to room temperature and 200x concentrations of treatment groups were prepared. 8-point conentration-reponse curves were made with the highest exposure at 100 uM, followed by half-log dilutions, all in 0.5% DMSO. Each test plate contained variouse controls, induction positive controls (1mM phenobarbital), cytotoxicity positive controls ([…] aflatoxin B1), vehicle controls (0.5% DMSO), and total lysis controls (0.5% DMSO). Cell morphology images were taken using an Essen IncuCyte FLR automated microscope, with six 96-well plates imaged in about 24 minutes. Images were captured and exported and JPEG files. Spent culture media was transfered to black-well plates for the LDH assay, and remaining media was sorted at -80 C for later use. Cells were treated with RLT buffer and frozen until shipped for gene expression analysis. Total RNA was isolated from the cell suspension in 75 uL of Buffer RLT (Qiagen, Germantown, MD 20874) by Quintiles/Expression Analysis (Durham, NC) using a custom isolation procedure. Total RNA from each plate well was transferred to a preamplification plate. Fluidigm's 96.96 Dynamic ArrayTM (Fluidigm, Amsterdam, the Netherlands) technology was used for gene expression analyses by quantitative reverse transcription polymerase chain reaction (qRT-PCR, performed by Quintiles/Expression Analysis, Durham, NC)89. Standard TaqManTM Assays (Applied Biosystems/ThermoFisher Scientific, Foster City, CA) were used to assess the expression of 93 genes selected based on their selectivity and sensitivity to important hepatic receptors known to be modulated by environmental chemicals; importance in human hepatocyte functionality; and hepatotoxicity. […]

Structure (SMILES)	outcome	AC50
CCCCCCCCOC(=O)CCCCCCCCC(=O)OCCCCCCCC	inactive	–
CCCCC(CC)COC(=O)CCCCC(=O)OCC(CC)CCCC (stereo not given)	inactive	–
Nc1cccc2c(N)cccc12	inactive	–
c1ccc2c(c1)ccc1ccccc12	inactive	–
CC(C)(C)c1cc(C(C)(C)C)c(O)c(C(C)(C)C)c1	inactive	–
CC(C)(C)c1ccc(O)c(C(C)(C)C)c1	–	0.0804 µM (active)
O=[N+]([O-])c1ccc(O)cc1	inactive	–
NC(=O)N1C(=O)C(C(=O)c2cc(Cl)cs2)c2cc(F)c(Cl)cc21 (stereo not given)	–	29.1 µM (active)
c1ccc2cc3c(ccc4ccccc43)cc2c1	inactive	–
c1ccc2c(c1)Cc1ccccc1-2	inactive	–
O=C(O)c1ccccc1C(c1ccc(O)cc1)c1ccc(O)cc1	inactive	–
O=C(OCCOCCOC(=O)c1ccccc1)c1ccccc1	inactive	–
COC(=O)CCCCC(=O)OC	inactive	–
Oc1cc2ccccc2c2ccccc12	inactive	–
CC[C@H](c1ccc(O)cc1)[C@@H](CC)c1ccc(O)cc1	inactive	–
CN(C)C=O	inactive	–
N#C[C@@H]1CC(F)(F)CN1C(=O)CNC1CC2CCC(C1)N2c1ncccn1 (stereo not given in full)	inactive	–
CC(C)(C)c1cccc(C(C)(C)C)c1O	inactive	–
Cc1cc(CCN2CCN(c3nsc4ccccc34)CC2)cc2c1NC(=O)CC2(C)C	inactive	–
CC(C)(C)CC(C)(C)c1ccc(O)c(-n2nc3ccccc3n2)c1	inactive	–

Structure (SMILES)	outcome	AC50
O=C(O)Cc1cc(I)c(Oc2cc(I)c(O)c(I)c2)c(I)c1	–	53.9 µM (active)
CC#C[C@]1(O)CC[C@H]2[C@@H]3CCC4=CC(=O)CCC4=C3[C@@H](c3ccc(N(C)C)cc3)C[C@@]21C	–	69 µM (active)
CCCOC(=O)c1ccc(O)cc1	inactive	–
CC(=O)CC(C)(C)O	inactive	–
CCCOc1sc(C(=O)N2CCC(c3cc(CN)ccc3F)CC2)c(C)c1Br	inactive	–
CCCCCCCC(=O)O	inactive	–
C[C@@H]1C[C@H]2[C@@H]3CCC4=CC(=O)C=C[C@]4(C)[C@@]3(F)[C@@H](O)C[C@]2(C)[C@@]1(O)C(=O)COP(=O)(O)O	inactive	–
OC1CCCCC1	inactive	–
CCN(CC)CCNc1ccc(CNC=O)c2sc3ccc(OC)cc3c(=O)c12	–	75.2 µM (active)
NC(=O)N(O)[C@@H]1C=C[C@H](Oc2cccc(Oc3ccc(F)cc3)c2)C1	–	35.5 µM (active)
CCCCCCCCCCCCN1CCCC1=O	inactive	–
C#C[C@]1(O)CC[C@H]2[C@@H]3CCC4=CC(=O)CC[C@@H]4[C@H]3CC[C@@]21C	inactive	–
CCCCCCCCCCCCc1ccccc1S(=O)(=O)O	inactive	–
CCCCCCCCC(=O)O	inactive	–
CCc1ccc(CCOc2ccc(CC3SC(=O)NC3=O)cc2)nc1 (stereo not given)	inactive	–
OCCC(F)(F)C(F)(F)C(F)(F)C(F)(F)C(F)(F)C(F)(F)F	inactive	–
CC(O)CO (stereo not given)	inactive	–
COCC(C)O (stereo not given)	inactive	–
CCCCC(CC)COC(=O)CCCCC(=O)OCc1ccccc1 (stereo not given)	inactive	–
CN1CCC[C@H]1c1cccnc1	inactive	–

Reference: PubChem BioAssay (EPA / NIEHS)
